Records with an inconclusive call do not appear. Entries that show only a call come without a potency. The source made the active and inactive calls. Calls follow the shape of the dose curve; as a rule, active = well fitted activation curve with a large enough effect; inconclusive = small, poorly fitted or top-dose-only effect; inactive = no such curve, though single readings can be large or run the other way.
Potency is read from the fitted curve at half-maximal effect.

This test can be described thus: Activators of T cell receptors: Hit Validation. Conditions: primary human leukocytes, cytokine release by HTRF, 48 h, TCR-stimulated with anti-CD3 beads; series mostly up to 46.1 µM. A digest of the protocol:
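Primary human leukocytes incubated 48 hr with anti-CD3 beads plus compound, without co-stimulation. Secreted IL-2 quantified by HTRF (europium cryptate donor, d2 acceptor, 665 nm emission).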
(Time-resolved FRET reads energy transfer from a long-lived donor to a nearby acceptor.)
`CCOc1ccc(C(=O)N(CN2CCCC2=O)c2cccc(Cl)c2)cc1`: the Potency result was “inactive”.

Regarding `CC(C)N1C(=O)C(=O)N(CC(=O)N2CCc3ccccc32)C1=O`, the Potency result is “inactive”.

For the compound `CN(C)c1ccc(N/C(N)=N/c2nc(C(F)(F)F)cc(C(F)(F)F)n2)cc1`, the Potency result was “inactive”.

`CC1CCN(CCNC(=O)C2CCN(S(=O)(=O)c3cccc4nsnc34)CC2)CC1`: the Potency entry was “inactive”.

As for `COc1ccc(C(=O)/C=C(\C)Nc2ccc(NC(C)=O)cc2)cc1`, the Potency result is “inactive”.

For the compound `CSCc1c(C(=O)OCC(=O)NC2CCCCC2)oc2ccccc12`, the Potency entry was “inactive”.

Regarding `CN(CC(=O)NCC(=O)Nc1ccc(F)cc1)C1CCS(=O)(=O)C1` (configuration not stated), the Potency entry is “inactive”.

For `COc1ccc(-n2c(=O)c(CCC(=O)NCCc3ccccc3F)nc3ccccc32)cc1`, the Potency result is “inactive”.

As to `CCC(=C/c1sc2ccc3ccccc3c2[n+]1C)/C=C1\Sc2ccc3ccccc3c2N1C`, the Potency was 9.96 µM (active).

For `c1ccc(Sc2ccccn2)cc1`, the Potency result is “inactive”.

In the case of `COc1ccccc1CNC(=O)CSc1ccc(Br)cc1`, the Potency entry was “inactive”.

Turning to `O=C1N=C(O)CN1/N=C/c1ccc(-c2ccc([N+](=O)[O-])cc2)o1`, the Potency result was “inactive”.

(Values after PubChem BioAssay AID624298 (National Center for Advancing Translational Sciences (NCATS), 2012).)
